Source: PubChem
CHRM1 agonist: human M1 muscarinic receptor agonists, primary screen, Fluo-8 calcium fluorescence, CHO-K1 cells, HTS. Muscarinic acetylcholine receptor M1 (Homo sapiens), P11229. CHO-K1 hM1, agonist mode; 0% DMSO, 100% acetylcholine EC100. activation, % at 3 µM. 0.33% of 360,000 active;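 active means activation above the run's mean compound activation plus 3 SD, cut at about 16% in these data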;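 further: peak over basal fluorescence ratio within a 140 s kinetic read after compound addition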
Target sequence (P11229 whole entry, looked up): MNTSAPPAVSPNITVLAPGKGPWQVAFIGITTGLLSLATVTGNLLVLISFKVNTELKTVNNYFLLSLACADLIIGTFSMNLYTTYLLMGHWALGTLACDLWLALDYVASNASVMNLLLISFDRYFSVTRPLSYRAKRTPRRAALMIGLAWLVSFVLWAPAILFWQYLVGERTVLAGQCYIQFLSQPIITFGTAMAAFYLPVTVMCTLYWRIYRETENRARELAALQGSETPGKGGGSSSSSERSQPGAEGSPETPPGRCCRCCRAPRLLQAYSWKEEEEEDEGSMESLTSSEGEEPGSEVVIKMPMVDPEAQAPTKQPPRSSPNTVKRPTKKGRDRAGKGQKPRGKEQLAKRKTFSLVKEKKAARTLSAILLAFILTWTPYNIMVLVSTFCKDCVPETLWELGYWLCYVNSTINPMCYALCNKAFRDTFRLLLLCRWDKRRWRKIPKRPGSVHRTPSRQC
M1 PAM: human M1 muscarinic receptor positive allosteric modulators, primary screen, CHO-K1 cells, Fluo-8 calcium fluorescence, 1536-well; Muscarinic acetylcholine receptor M1 (Homo sapiens), P11229; CHO-K1 hM1, ACh EC20; 0% = ACh EC20, 100% = maximal ACh; activation, % at 3 µM; 0.088% of 360,000 active; in the data active means activation above about 19%, passing the limit was not always enough
M1 antag: human M1 muscarinic receptor antagonists, primary screen, CHO-K1 cells, Fluo-8 calcium fluorescence, 1536-well; CHO-K1 hM1, ACh EC80 antagonist; Muscarinic acetylcholine receptor M1 (Homo sapiens), P11229; 1.3% of 360,000 active; inhibition, % at 3 µM;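 active means percent inhibition above its own plate's cutoff, namely the mean of that plate's compound wells plus 3 SD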;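 further: peak over basal fluorescence ratio during 140 s after agonist addition; 0% = ACh EC80 plus DMSO and 100% = DMSO alone without agonist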
CHO-K1 Ca antag: nonselective inhibitor or artifact in parental CHO-K1 cells; ATP-induced calcium, Fluo-8 fluorescence; inhibition, % at 3 µM; 0.6% of 360,000 active; AID 602250;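 active means inhibition above a per-plate cutoff, the plate's mean sample inhibition plus 3 SD, cut at about 24% in these data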;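 further: 0% = DMSO plus EC80 ATP and 100% = DMSO alone without ATP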
CHO-K1 Ca ag: counter-screen for M1 agonists: effect in parental CHO-K1 cells; Fluo-8 calcium fluorescence; scaled to maximal ATP response, vehicle zero; activation, % at 3 µM; 0.48% of 360,000 active; AID 602248, 2012; in the data active means activation above about 15%;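 further: untransfected CHO-K1 host cells lacking M1 receptor as counterscreen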
CHO-K1 Ca PAM: nonselective calcium activators in parental CHO-K1 cells, primary screen, counter-screen for M1 PAM project, cell-based, Fluo-8 calcium fluorescence, full deck, 1536-well | ATP EC20; 0% at ATP EC20, 100% at ATP max | activation, % at 3 µM | 0.02% of 360,000 active | AID 602247, 2012;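 active means activation above the run cutoff, the mean activation of all test compounds plus 3 SD, cut at about 40% in these data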;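 further: peak over basal fluorescence ratio in a 140 s read after ATP addition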
Numbers without * were called inactive; . = not tested or not shown. A selection: hits, their analogues and other compounds. The true share with any hit is near 2.3%.

SMILES	CHRM1 agonist	M1 PAM	M1 antag	CHO-K1 Ca antag	CHO-K1 Ca ag	CHO-K1 Ca PAM
CCC(=O)Nc1nnc(SCCN2CCOCC2)s1	-8	-10	33*	10	9	-1
CC(Cc1ccccc1)NC(=O)CSc1nc2nc3c(cc2c(=O)n1-c1ccccc1)COC(C)(C)C3 (stereo not given)	16*	8	-5	10	0	0
c1ccc2c(Nc3ccc4c(c3)OCCO4)c3c(nc2c1)CCCC3	-10	-29	28*	-10	1	12
CCCCN1C(=O)C(CC(=O)NCCN2CCOCC2)CC(C(=O)N(C)C)=C1C (stereo not given)	-2	0	-10	-19	1	17
COc1ccc(-c2oc3ccc(-c4cc(OC)c(OC)c(OC)c4)cc3c2C#Cc2ccccn2)cc1	1	-4	1	-14	0	5
Cc1ccc(C2(c3ccc(C)cc3)CC2C(=O)Nc2ccc([N+](=O)[O-])cc2O)cc1 (stereo not given)	3	-20	25*	18	9	0
CCOC(=O)C1=CCN(S(=O)(=O)c2ccccc2Cl)C1c1ccc(Cl)c(Cl)c1 (stereo not given)	-6	-12	14	8	1	7
COc1ccc2[nH]c3c(NCCCOC(C)C)ncnc3c2c1	-8	-13	11	-7	2	-1
CCOc1c(OC(C)=O)ccc(/C=C/c2ccc3cccc(OC(C)=O)c3n2)c1[N+](=O)[O-]	-3	4	-3	-6	2	11
Cc1nc2nc(SCC(=O)NCCCN3CCCCCC3)nn2c(C)c1Cc1ccccc1	-12	-38	77*	-13	0	13
CC(C(=O)Nc1ccccc1)N(c1cccc(Cl)c1)S(C)(=O)=O (stereo not given)	-6	5	-3	-3	-1	11
N#Cc1ccccc1S(=O)(=O)N1CCN(C(=O)[C@@H]2CCCN2C(=O)c2cccs2)CC1	-4	-10	33*	8	0	-10
CN(C)c1ccc(/C=N/n2c(-c3ccccc3Br)n[nH]c2=S)cc1	-6	-25	32*	-4	2	13
Cc1cc(NCCCCCCCNc2cc(C)nc3cc([N+](=O)[O-])ccc23)c2ccc([N+](=O)[O-])cc2n1	-8	-28	34*	-7	0	0
Cc1ccc2nc(/C(C#N)=C\c3ccc(N4CCOCC4)o3)[nH]c2c1	31*	-12	20	11	8	-10
O=C(/C=C/c1ccc(S(=O)(=O)N2CCOCC2)cc1)NC(=S)Nc1ccc(Cl)cc1Cl	-1	9	2	2	0	-3
CCCCOc1ccc(C(O)(CCC)CCN2CCOCC2)cc1 (stereo not given)	-7	-17	3	-1	4	19
CC(=O)NN1C(=O)/C(=C\c2ccc(Br)o2)SC1=S	-3	-6	7	7	1	5
Cc1c(Br)cccc1NC(=O)C1(C)CCN1CCc1ccccc1 (stereo not given)	-5	9	-29	-12	-1	8
Cc1nc2ncnn2c(N2CCN(C(c3ccccc3)c3ccccc3)CC2)c1C	-10	-2	-2	-26	2	4
CCc1ccccc1OC[C@@H](O)CN[C@H]1CCCc2ccccc21	16	-5	1	25*	3	-9
Cc1c(NC(=O)COC(=O)c2c3c(nc4ccccc24)CCCC3)c(=O)n(-c2ccccc2)n1C	-14	-5	-2	3	0	-7
CC(=O)c1ccc(NC(=O)Nc2ccc(Br)cc2C)cc1	3	-10	31*	-13	4	19
CCOC(=O)N1CCN(C2OC(=O)c3ccccc32)CC1 (stereo not given)	25*	2	-19	-3	0	-1
O=C(c1ccccc1)c1sc(N2CCCCCC2)nc1-c1ccccc1	-4	-17	7	-4	-1	3
SMILES	CHRM1 agonist	M1 PAM	M1 antag	CHO-K1 Ca antag	CHO-K1 Ca ag	CHO-K1 Ca PAM
CCOc1ccc(NS(=O)(=O)c2ccc(C(=O)N3CCCCC3)cc2)cc1	23*	-12	15	6	19*	-19
Nc1nc(Cl)cc(N2CCC(c3cc(-c4ccc(Cl)cc4)n[nH]3)CC2)n1	14	-18	38*	-1	21*	0
CCOC(=O)C1=C(C)NC(C)=C(C(=O)OCC)C1c1ccncc1	-3	7	-20	-10	0	3
C[C@@H]1CN([C@H](C)CO)C(=O)CCCn2nncc2CO[C@@H]1CN(C)S(=O)(=O)c1ccccc1C#N	-8	27*	-29	-10	0	15
COc1ccc(OC)c(-c2nn(-c3ccccc3)cc2C(=O)NCC(c2ccco2)N2CCCC2)c1 (stereo not given)	-8	3	-8	-17	1	15
CC(C)c1ccccc1NC(=O)COc1ccc(C(=O)NCCc2ccccc2)cc1	-7	3	-2	4	3	14
COc1cc(C2NC(=O)NC(C)=C2C(=O)OCC2CCCCC2)ccc1O (stereo not given)	4	8	-10	-8	20*	8
CCc1n[nH]c(=S)n1/N=C/c1c(O)ccc2ccccc12	4	22	-28	-1	0	7
O=C(Nc1c(Cl)cccc1Cl)Oc1cccc2cccnc12	-12	2	-4	-1	1	13
COc1ccc(-n2nnnc2C(c2cccs2)N2CCN(C/C=C/c3ccccc3)CC2)cc1 (stereo not given)	-7	-25	55*	-16	0	9
CCN(CC)c1ccc(/C=C(/C#N)C(=O)NCc2ccccc2)o1	16*	-2	9	12	27*	2
COc1ccc(CCNC(=O)Nc2cccc([N+](=O)[O-])c2)cc1OC	-2	-1	5	-12	5	18
COc1ccc(NC(=S)N2CCN(C(c3ccccc3)c3ccccc3)CC2)c(OC)c1	-14	-33	46*	-8	1	22
Cc1cccc(Oc2coc3cc(O)ccc3c2=O)c1	-2	0	-6	-2	1	6
